Assay results: PMC5540273 (PLoS ONE, 2017)
Like-named read-outs stand apart in the source and are kept apart here.

Experiments:
NIM1 = tested on: T1, NIM1; conditions: concentration: 1 μM, replicates: in singlicate; n = 1
T1 construct: gene MGC42105

NLK = conditions: concentration: 1 μM, replicates: in singlicate; n = 1
OSR1 = tested on: T2, OSR1; conditions: concentration: 1 μM, replicates: in singlicate; n = 1
T2 construct: gene OXSR1

PAK1 = conditions: concentration: 1 μM, replicates: in singlicate; n = 1
PAK2 = conditions: concentration: 1 μM, replicates: in singlicate; n = 1
PAK3 = conditions: concentration: 1 μM, replicates: in singlicate; n = 1
PAK4 = conditions: n = 1
PAK6 = conditions: n = 1
PAK7 = conditions: concentration: 1 μM, replicates: in singlicate; n = 1
PCTK1 = tested on: T3, PCTK1; conditions: concentration: 1 μM, replicates: in singlicate; n = 1
T3 construct: gene CDK16

[1] = concentration: 1 μM, replicates: in singlicate
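Further: KINOMEscan kinase panel screen.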

| Compound | %Inh (NIM1) [%] | %Inh (NLK) [%] | %Inh (OSR1) [%] | %Inh (PAK1) [%] | %Inh (PAK2) [%] | %Inh (PAK3) [%] | %Inh (PAK4; [1]) [%] | %Inh (PAK6; [1]) [%] | %Inh (PAK7) [%] | %Inh (PCTK1) [%] | %Inh (PAK4; 1 µM) [%] | %Inh (PAK6; 1 µM) [%] |
| --- | --- | --- | --- | --- | --- | --- | --- | --- | --- | --- | --- | --- |
| CCS(=O)(=O)c1ccc(OC)c(Nc2nccc(-c3c(-c4cccc(NC(=O)c5c(F)cccc5F)c4)nn4ncccc34)n2)c1 [GSK326180] | 7 | 48 | 9 | 0 | 0 | 14 | 0 | 11 | 3 | 2 | – | – |
| CN(C)S(=O)(=O)c1cc(-c2ccc3nccc(-c4cccc(S(N)(=O)=O)c4)c3c2)cnc1N [GSK1669921] | 11 | 4 | 0 | 7 | 21 | 39 | 1 | 3 | 0 | 5 | – | – |
| Cc1ccc(S(=O)(=O)Nc2ccc(Nc3nccc(Nc4cccc5[nH]ncc45)n3)cc2)cc1 [GSK581271] | 26 | 56 | 13 | 14 | 12 | 35 | 0 | 18 | 0 | 2 | – | – |
| COc1cc(Nc2ncc3c(C)nc(-c4cc5ccccc5[nH]4)n3n2)cc(OC)c1OC [GW869516] | 0 | 0 | 0 | 5 | 22 | 69 | 33 | 23 | 28 | 0 | – | – |
| COc1ccc(CNC(=O)NC2CCN(c3ccnc(Nc4ccc(F)cc4)n3)CC2)cc1 [GSK1379788] | 8 | 0 | 0 | 0 | 0 | 6 | 0 | 0 | 2 | 0 | – | – |
| CC(C)(C)c1ccc2nccc(Nc3cccc(O)c3)c2c1 [GW856795] | 30 | 0 | 0 | 0 | 0 | 0 | 23 | 0 | 2 | 0 | – | – |
| O=C(Nc1cccc(-c2nn3ccccc3c2-c2ccnc(Nc3cccc(F)c3)n2)c1)c1c(F)ccc(F)c1Cl [GSK357952] | 7 | 46 | 2 | 0 | 2 | 16 | 0 | 0 | 15 | 0 | – | – |
| CN1CCN(Cc2cccc(-c3ccc4c(Nc5ccc(Oc6ccccc6)cc5)ccnc4c3)c2)CC1 [GW578342] | 22 | 41 | 4 | 16 | 0 | 29 | 0 | 0 | 0 | 0 | – | – |
| CCn1c(-c2nonc2N)nc2c(C#CC(C)(C)O)ncc(OCCCCN)c21.O=C(O)C(F)(F)F.O=C(O)C(F)(F)F [GSK507274] | 29 | 0 | 40 | 81 | 88 | 49 | – | – | 99 | 8 | 98.1 | 89 |
| COc1ccc(Nc2nccc(N3CCC(NC(=O)Nc4cccc(OC)c4)C3)n2)cc1 (centres unmarked) [GSK1379742] | 22 | 0 | 0 | 44 | 27 | 0 | 0 | 0 | 0 | 4 | – | – |
| CC(C)c1nc(-c2cccc(NS(=O)(=O)c3c(F)cccc3F)c2F)c(-c2ccnc(Nc3ccc(N4CCOCC4)nc3)n2)s1 [GSK2008607] | 1 | 97.5 | 0 | 27 | 18 | 93.3 | 0 | 9 | 20 | 99.5 | – | – |
| COCCOCCOc1cc2ncc3c4ccc(C#N)cc4[nH]c3c2cc1OC | 48 | 19 | 0 | 18 | 22 | 21 | 19 | 10 | 1 | 0 | – | – |
| COc1cc(Nc2nccc(-c3c(-c4cccc(NC(=O)c5c(F)cccc5F)c4)nn4ccccc34)n2)cc(OC)c1OC [GSK323521] | 39 | 0 | 4 | 11 | 5 | 44 | 9 | 7 | 6 | 3 | – | – |
| O=C(Nc1cccc(-c2nn3ncccc3c2-c2ccnc(Nc3ccccc3)n2)c1)c1c(F)cccc1F [GSK198271] | 4 | 95.1 | 16 | 24 | 16 | 31 | 0 | 1 | 0 | 10 | – | – |
| Cl.c1ccc(-c2ccc3c(Nc4ccc5[nH]ncc5c4)ccnc3c2)nc1 [GW440137] | 14 | 28 | 5 | 10 | 0 | 0 | 0 | 3 | 0 | 2 | – | – |
| COC(=O)Nc1nc2cc(Oc3ccc(NC(=O)Nc4cc(C(F)(F)F)ccc4F)cn3)ccc2[nH]1.Cl.Cl [GW681170] | 27 | 30 | 0 | 0 | 0 | 9 | 0 | 0 | 0 | 0 | – | – |

| Compound | %Inh (NIM1) [%] | %Inh (NLK) [%] | %Inh (OSR1) [%] | %Inh (PAK1) [%] | %Inh (PAK2) [%] | %Inh (PAK3) [%] | %Inh (PAK4; [1]) [%] | %Inh (PAK6; [1]) [%] | %Inh (PAK7) [%] | %Inh (PCTK1) [%] | %Inh (PAK4; 1 µM) [%] | %Inh (PAK6; 1 µM) [%] |
| --- | --- | --- | --- | --- | --- | --- | --- | --- | --- | --- | --- | --- |
| Cc1ccc(C)c(NC(=O)NC2CCN(c3ccnc(Nc4ccc(F)cc4)n3)C2)c1 (centres unmarked) [GSK1379720] | 43 | 4 | 0 | 4 | 2 | 14 | 0 | 0 | 0 | 0 | – | – |
| Cl.Cl.NCC(C(=O)Nc1cc(Br)c(-c2ccnc3[nH]ccc23)s1)c1ccccc1 (centres unmarked) [GSK1269851] | 11 | 0 | 36 | 17 | 32 | 27 | 0 | 0 | 51 | 11 | – | – |
| COC(=O)Nc1nc2ccc(Oc3ccc(NC(=O)Nc4cc(C(F)(F)F)ccc4F)cc3)cc2n1C.Cl [GW692089] | 32 | 8 | 0 | 0 | 0 | 6 | 0 | 0 | 0 | 0 | – | – |
| COc1ccc(Nc2nccc(NCCNC(=O)c3cc4ccccc4s3)n2)cc1 [GSK1379896] | 4 | 49 | 10 | 7 | 0 | 2 | 0 | 1 | 0 | 1 | – | – |
| c1ccc(Oc2ccc(Nc3ccnc4cc(-c5ccc(CNCCN6CCOCC6)o5)ccc34)cc2)nc1 [GW567145] | 20 | 12 | 2 | 0 | 0 | 3 | 0 | 0 | 0 | 0 | – | – |
| CNC(=O)c1ccccc1Nc1nc(Nc2ccc(N3CCOCC3)cc2)ncc1Cl.Cl [GSK1576028] | 41 | 26 | 35 | 71 | 61 | 100 | 78 | 66 | 83 | 11 | – | – |
| Fc1ccc(-c2ncn(C3CCNCC3)c2-c2ccnc(Oc3ccc(-c4ccccc4)cc3)n2)cc1 [SB-245391] | 42 | 52 | 36 | 25 | 18 | 22 | 14 | 25 | 0 | 16 | – | – |
| CCn1c(-c2nonc2N)nc2c(C#CC(C)(C)O)nc(OC[C@H](N)c3ccccc3)cc21 [GSK943949] | 0 | 7 | 0 | 0 | 0 | 27 | 94.6 | 97.9 | 98 | 0 | – | – |
| c1ccc(-c2n[nH]cc2Nc2ccnc3ccccc23)nc1 [GW694077] | 25 | 53 | 7 | 6 | 50 | 1 | 20 | 0 | 2 | 4 | – | – |
| Cc1cccc(NC(=O)Nc2ccc(Oc3ncnc4ccn(C)c34)cc2)c1 | 0 | 0 | 0 | 0 | 0 | 0 | 0 | 0 | 0 | 0 | – | – |
| Cc1ccc(C(=O)Nc2ccc(Nc3ccnc4cc(-c5nccs5)ccc34)cc2O)cc1.Cl [GW494702] | 19 | 0 | 6 | 0 | 0 | 9 | 1 | 0 | 0 | 0 | – | – |
| Cc1occc1-c1ncc(OC[C@@H](N)Cc2c[nH]c3ccccc23)cc1-c1ccc2[nH]nc(C)c2c1.O=C(O)C(F)(F)F [GSK682037] | 33 | 39 | 8 | 97.5 | 68 | 32 | 2 | 15 | 36 | 0 | – | – |
| COc1ccc(-c2coc3ccc(-c4nnc(SCc5ccc(OC)c(C(F)(F)F)c5)o4)cc23)cc1 | 0 | 10 | 3 | 0 | 3 | 22 | 1 | 17 | 3 | 0 | – | – |
| Cl.c1ccc(-c2ccc3c(Nc4ccc5[nH]ccc5c4)ccnc3c2)nc1 [GW440138] | 29 | 36 | 4 | 0 | 0 | 0 | 0 | 0 | 0 | 0 | – | – |
| c1ccc(-c2cnc3nccnn23)cc1 [AH20685] | 0 | 0 | 0 | 13 | 20 | 2 | 0 | 0 | 0 | 7 | – | – |
| COc1cc(Nc2nccc(N3CCC(NC(=O)Nc4cccc(C(C)=O)c4)C3)n2)cc(OC)c1OC (centres unmarked) [GSK1379753] | 11 | 21 | 6 | 0 | 0 | 100 | 0 | 7 | 13 | 10 | – | – |
